Measurements as given in PubChem BioAssay AID1276 (Columbia University Molecular Screening Center, 2008).
The campaign covered roughly 190,000 compounds. About 2,000 (1.1%) were called active. Many of the other results were omitted from the sample, so actives are more common in it than they were. A number with no mark means an inactive call.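 How the source made its calls: active means activation above a set limit, based on mean plus 3 SD of controls (cut at about 140% in these data); inconclusive means one replicate above the limit, the other below; inactive means the rest.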

Test: APP 5'UTR reporter signal increase – luciferase, SH-SY5Y cells, primary screen (AID 1276)
Conditions: SH-SY5Y APP 5'UTR luciferase reporter, luminescence; at 2 µM; hits give high values; zero percent = DMSO vehicle wells

Row | Compound | activation
1 | Cc1cc(CNCc2c(C(=O)N(C)Cc3ccccc3)nc3ccccn23)nn1C | 7.64%
2 | O=C(Nc1nc2ccc([N+](=O)[O-])cc2s1)c1ccc(S(=O)(=O)N2CCCc3ccccc32)cc1 | 2.11%
3 | Cc1nn(-c2ccc([N+](=O)[O-])cc2)c(N)c1-c1ccccc1 | 152% (active)
4 | Cc1csc(SCC(=O)Nc2sccc2C#N)n1 | 192% (active)
5 | COc1ccc2nc(Nc3nc(-c4cc5ccccc5oc4=O)cs3)sc2c1 | 33%
6 | CC1CN(C(=S)SCC(=O)c2ccccc2)CC(C)O1 (centres undefined) | -2.53%
7 | O=C(Nc1cccc(S(=O)(=O)Nc2ccc(Cl)cc2)c1)c1ccc2c(c1)OCCO2 | -20.6%
8 | COc1ccc(-c2[nH]nc(-c3ccccc3)c2-c2nc3ccccc3[nH]2)cc1 | -4.36%
9 | c1ccc(C2=Nc3cccc4cccc(c34)N2)cc1 | -8.18%
10 | C/C(=C\C(=O)c1ccc(Br)cc1)N1CCCCC1 | -20.4%
11 | COCCNC(=S)Nc1cc(S(=O)(=O)N2CCOCC2)ccc1N1CCCCC1 | 21.7%
12 | COc1ccc(-c2nc3cc([N+](=O)[O-])ccc3o2)cc1OC | 20.2%
13 | c1ccc(-n2ncc3c(N4CCCC4)ncnc32)cc1 | 160% (active)
14 | Cc1cc(C)n(CCNCc2c(C(=O)N3C[C@@H](C)O[C@@H](C)C3)nc3ccc(Cl)cn23)n1 | 13.1%
15 | COc1ccccc1N1CCN(c2ccc([N+](=O)[O-])nc2)CC1 | 0.38%
16 | COc1ccccc1OCc1nc2ccccc2s1 | 142% (active)
17 | O=C(Nc1ccc2c(c1)CCC2)c1ccc(Br)s1 | 208% (active)
18 | NC1=NN(c2cccc(C(=O)O)c2)C(=O)C1 | 135% (active)
19 | O=C(CN1CCN(c2ccc(O)cc2)CC1)Nc1cc(S(=O)(=O)N2CCOCC2)ccc1Cl | 2.42%
20 | CCOc1ccc2cc(C#N)c(SCC(=O)OC)nc2c1 | 159% (active)
21 | O=C(Nc1ccn(Cc2ccc(F)cc2)n1)c1ccncc1 | -11.3%
22 | Cc1nc2cc(NC(=O)NCc3ccccc3)ccc2o1 | 23.1%
23 | O=C(CSc1ccccc1)Nc1ccc(C(=O)Nc2cccc(O)c2)cc1 | 37.6%
24 | NNC(=O)c1cnn(-c2ccccc2)c1C(F)(F)F | 15.9%
25 | CNc1nc(Nc2ccc(C)c(Cl)c2)nc(N)c1[N+](=O)[O-] | 153% (active)

Row | Compound | activation
26 | CCOc1ncccc1C(=O)OCc1cn2cc(Cl)ccc2n1 | -0.86%
27 | Cc1cccc(C)c1OCC(=O)NC(Cc1c[nH]c2ccccc12)C(=O)O (centres undefined) | 10.3%
28 | COc1cccc(/C(C)=N/Nc2ncc(Cl)cc2Cl)c1 | 24.9%
29 | CC(C)N1CCC(NC(=O)Nc2ccccc2)CC1 | 15.8%
30 | O=C(Nc1ccccc1)c1ccc2c(c1)OCO2 | -58.8%
31 | Brc1ccc(-c2csc(N/N=C/c3ccc4c(c3)OCO4)n2)cc1 | -0.09%
32 | Cc1ccc2nsnc2c1S(=O)(=O)N1CCCC1C(=O)O (centres undefined) | -2.44%
33 | CN(C(=O)CSc1nncc2ccccc12)C1CCCCC1 | 56.8%
34 | CC(C)(C)CN1CCNC(=O)C1CC(=O)NC1Cc2ccccc2C1 (centres undefined) | -10.9%
35 | Clc1ncn(CCOc2ccccc2)c1Cl | -15.2%
36 | O=C(O)c1ccc(NC(=O)c2cn(-c3ccccc3)nc2-c2ccc(Cl)cc2)cc1 | 8.51%
37 | COc1ccc(-c2csc(Nc3ccc(O)cc3)n2)cc1 | 120%
38 | C=CCO/N=C/C1=C(O)C(C(=O)OC)C(C)(C)CC1=O (centres undefined) | 7.9%
39 | C=CCSc1nc2ccccc2[nH]1 | 15.8%
40 | COc1ccccc1/C=N\Nc1cc(C)nc(-n2nc(C)cc2C)n1 | -3.23%
41 | CCC(C)NCC(=O)Nc1ccc([N+](=O)[O-])cc1C(=O)Nc1ccccc1F (centres undefined) | -0.05%
42 | O=C(Nc1cccc(O)c1)c1ccc(C(=O)c2ccccc2)o1 | 155% (active)
43 | O=c1[nH]c2ccccc2s1 | -19.6%
44 | CC(NC(=S)Nc1ccc(OC(F)F)cc1)c1ccc(F)cc1 (centres undefined) | -4.54%
45 | O=C(Nc1cccc(Cl)c1)c1cc([N+](=O)[O-])ccc1N1CCN(CCO)CC1 | -1.04%
46 | O=[N+]([O-])c1ccccc1N/N=C1\CCc2ccccc21 | 120%
47 | CCN(CC(=O)Nc1ccc(Cl)c(S(=O)(=O)N(C)C)c1)Cc1nc2ccccc2c(=O)[nH]1 | -2.77%
48 | O=C(Nc1ccn(Cc2ccccc2)n1)c1n[nH]c([N+](=O)[O-])c1Cl | 129%
49 | Cc1cccc(-n2c(=O)c3c(C)c(C)sc3n(CC(N)=O)c2=O)c1 | -15.7%
50 | CCc1ccc(NC2Nc3cc(C)nn3S2)cc1 (centres undefined) | 166% (active)

Row | Compound | activation
51 | CCCC1(C(=O)OC)NC(c2ccco2)C2C(=O)N(C)C(=O)C21 (centres undefined) | 9.69%
52 | CN1CCN(CCC(=O)N/N=C/C=C2\N(C)c3ccccc3C2(C)C)CC1 | 8.29%
53 | O=C(CSc1ccc([N+](=O)[O-])cn1)Nc1ccc(N2CCOCC2)c(Cl)c1 | -13%
54 | CC(OC(=O)c1ccccc1OCc1ccc(Cl)cc1)C(N)=O (centres undefined) | 40.4%
55 | Cc1ccc(NC(=O)c2cc(-c3ccc(C)o3)nc3ccccc23)nc1 | -0.92%
56 | O=C(O)c1ccc2c(c1)C(=O)N(c1ccc(/C=C/C(=O)c3ccccc3)cc1)C2=O | 19.3%
57 | OCC1(Cc2ccccc2)CCN(Cc2cc3ccccc3o2)CC1 | -8.13%
58 | COc1ccc(-c2nnc3ccc(SCc4ccccc4)nn23)cc1 | -7.22%
59 | O=C(/C=C\c1cn(-c2ccccc2)nc1-c1cccs1)N1CCOCC1 | -5.12%
60 | CCC(=O)N(Cc1cc2ccccc2[nH]c1=O)c1ccc(OC)cc1 | -4.49%
61 | CCCC1NC(=S)NC(C)=C1C(C)=O (centres undefined) | -10.8%
62 | Cc1c(C2=CCN(S(=O)(=O)c3ccc(Cl)cc3)CC2)c2ccccc2n1C | -2.27%
63 | COc1ccc(-c2cn3cccnc3n2)cc1 | 35.2%
64 | Clc1ccc(Nc2nc(-c3cccs3)cs2)nc1 | 135% (active)
65 | O=C(Nc1ccn(Cc2ccccc2)n1)c1cccc(F)c1 | 197% (active)
66 | COc1ccc(-c2nnc(SCC(=O)c3cccs3)o2)c(OC)c1 | 142% (active)
67 | CCCCc1nnc(NC(=O)CSc2nc(N)cc(=O)[nH]2)s1 | -0.9%
68 | CC1=NNC(=O)C1CCC(=O)N/N=C\c1cccc(Cl)c1 (centres undefined) | 0.72%
69 | Cc1cc(C)c2nc(NC(=O)c3ccc4c(c3)OCO4)sc2c1 | -8.57%
70 | COc1ccc(C2CC(c3cccs3)=Nc3ccccc3S2)cc1OC (centres undefined) | 2.96%
71 | COc1nc(N(C)C)nc(N2CC(=O)N(CCNS(=O)(=O)c3ccc(C)cc3)C2=N)n1 | -1.55%
72 | Cc1cnc(C(=O)N2CCCC(C(=O)c3ccc(C(F)(F)F)cc3)C2)cn1 (centres undefined) | 23%
73 | CCOCCCNC(=S)N1CCC(NC(=O)C2CCCCC2)CC1 | -16.3%
74 | Cc1cccc(NC(=O)c2nnn(-c3cccc(C(F)(F)F)c3)c2N)c1 | 27.1%
75 | CCOc1ccc2nc(SC(CC)C(=O)Nc3cc(C)on3)sc2c1 (centres undefined) | 1.9%

Row | Compound | activation
76 | CC(=O)Nc1cccc(C(=O)Nc2nc(C)cs2)c1 | 30.8%
77 | CCCCOc1ccc(C(=O)NCc2ccco2)cc1 | 4.26%
78 | Fc1ccc2nc(Nc3nc4c(s3)CCCC4)sc2c1 | 143% (active)
79 | CCN(CC)C(=O)CSc1ncnc2c1cnn2-c1ccccc1 | 15.2%
80 | Cc1[nH]c2c(C(=O)N3CCCC(CCC(=O)NCc4ccccc4F)C3)cccc2c1C (centres undefined) | 17.2%
81 | CC(=O)n1cc([C@@H]2C=C(C(=O)N3CCN(Cc4ccc5c(c4)OCO5)CC3)O[C@H](OCc3ccc(CO)cc3)C2)c2ccccc21 | -22.2%
82 | Cc1ccc(C(=O)OC(C)CN2CCOCC2)cc1 (centres undefined) | -15.7%
83 | C/C(=N\Nc1ncc(Cl)cc1Cl)c1cccs1 | 154% (active)
84 | Cc1ccc(NC(=O)c2csc3c2CCCC3)cc1 | 232% (active)
85 | C/C(=N\Nc1nc2ccccc2[nH]1)c1cccs1 | 150% (active)
86 | c1ccc(Nc2nc(-c3ccncc3)cs2)nc1 | 158% (active)
87 | COc1cc(C(=O)Nc2cc(C(F)(F)F)ccc2-n2cncn2)cc(OC)c1OC | 0.9%
88 | O=C(Nc1cccc(Cl)c1N1CCOCC1)c1ccc2c(c1)OCCO2 | 12.9%
89 | COc1ccc(NC(=O)CSc2nc(C)cs2)cc1 | 6.05%
90 | CC(C)c1nc2sc3c(c2c(=O)n1N)CC(C)(C)OC3 | 17.6%
91 | COc1ccc(-c2cn3ccsc3n2)cc1 | 135% (active)
92 | CCCCSc1nc2ccccc2[nH]1 | 27.4%
93 | Cc1ccc(-n2c(C)cc(C(=O)CN3C(=O)C(=O)N(C4CCCC4)C3=O)c2C)cc1 | -9.76%
94 | COc1ccc2nc(NC(=O)c3ccc(Br)s3)sc2c1 | 136% (active)
95 | O=C(N/N=C/c1ccc(Cl)cc1)c1nc2ccc([N+](=O)[O-])cc2c(=O)[nH]1 | 5.49%
96 | O=C(O)c1ccc(N/N=C/c2cn(-c3ccccc3)nc2-c2cccs2)cc1 | 140% (active)
97 | CCOC(=O)c1c(/N=C/C2C(=O)CC(C)(C)CC2=O)sc(C)c1C | 2.63%
98 | CCOc1ccccc1N1CCN(C(=S)Nc2ccc(S(N)(=O)=O)cc2)CC1 | 11.8%
99 | O=C(c1cccc(C(=O)N2CCc3ccccc32)n1)N1CCc2ccccc21 | -32.2%
